The campaign covered roughly 5,500 compounds. About 2,000 (36%) were called active. About 18% were inconclusive and are not listed. Rule as the data show it: active = normalized growth mostly below about 0.91 (no sharp cut-off); inconclusive = no clear call, values can overlap the other calls; inactive = mostly above about 0.92. The list shows a part of the results.
Test: chemical genetic growth profiling, strain panel (AID 1159580);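 also: tested at 20 µM; growth read once vehicle control cultures reached saturation at 30 °C; 1 = growth at the plate median or of vehicle wells; lower values mean less growth of the strain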
Conditions: S. cerevisiae deletion strains, growth OD

Measured: normalized growth

C[C@@H]1CC2C3CCC4=CC(=O)C=C[C@]4(C)[C@@]3(F)[C@@H](O)C[C@]2(C)[C@H]1C(=O)CO (stereo not given in full)
inactive: locus YAL021C, strain ccr4, active compounds read low 1 | locus YAL026C, strain drs2, active compounds read low 0.998 | locus YAL030W, strain snc1, active compounds read low 0.998 | locus YBL061C, strain skt5, active compounds read low 0.999 | locus YBR009C, strain hhf1, active compounds read low 0.997 | locus YBR023C, strain chs3, active compounds read low 0.995 | locus YBR171W, strain sec66, active compounds read low 0.986 | locus YBR231C, strain swc5, active compounds read low 0.988 | locus YBR279W, strain paf1, active compounds read low 0.997 | locus YCL011C, strain gbp2, active compounds read low 0.993 | locus YCL016C, strain dcc1, active compounds read low 1.01 | locus YCL061C, strain MRC1, active compounds read low 0.994 | locus YCL069W, strain vba3, active compounds read low 1 | locus YCR088W, strain abp1, active compounds read low 0.992 | locus YDL005C, strain med2, active compounds read low 0.997 | locus YDL040C, strain nat1, active compounds read low 0.996 | locus YDR001C, strain nth1, active compounds read low 0.987 | locus YDR069C, strain doa4, active compounds read low 0.999 | locus YDR137W, strain rgp1, active compounds read low 0.979 | locus YDR159W, strain sac3, active compounds read low 0.998 | locus YDR195W, strain ref2 0.965 | locus YDR297W, strain sur2, active compounds read low 0.996 | locus YDR334W, strain swr1, active compounds read low 1 | locus YDR335W, strain msn5, active compounds read low 1 | locus YDR392W, strain spt3, active compounds read low 0.976 | locus YEL003W, strain gim4, active compounds read low 0.999 | locus YEL037C, strain rad23, active compounds read low 1 | locus YEL061C, strain CIN8 (second series), active compounds read low 0.996 | locus YER015W, strain faa2, active compounds read low 0.999 | locus YER016W, strain bim1, active compounds read low 1 | locus YER111C, strain swi4, active compounds read low 0.982 | locus YER155C, strain BEM2 (second series), active compounds read low 0.994 | locus YFR010W, strain ubp6, active compounds read low 0.989 | locus YGL167C, strain pmr1, active compounds read low 0.996 | locus YGL173C, strain kem1, active compounds read low 0.987 | locus YGL227W, strain vid30, active compounds read low 0.989 | locus YGL240W, strain doc1, active compounds read low 1 | locus YGL253W, strain hxk2, active compounds read low 1.01 | locus YHR013C, strain ard1, active compounds read low 1 | locus YHR027C, strain rpn1, active compounds read low 0.995 | locus YHR030C, strain SLT2, active compounds read low 1.06 | locus YHR079C, strain IRE1, active compounds read low 1.05 | locus YHR142W, strain chs7, active compounds read low 1.01 | locus YJL092W, strain hpr5, active compounds read low 0.998 | locus YJL095W, strain BCK1 (second series), active compounds read low 1.01 | locus YJL095W, strain BCK1, active compounds read low 0.98 | locus YJL115W, strain asf1, active compounds read low 0.996 | locus YJL129C, strain trk1, active compounds read low 1.01 | locus YJL154C, strain vps35, active compounds read low 0.995 | locus YJL164C, strain tpk1, active compounds read low 1.01 | locus YJL166W, strain qcr8, active compounds read low 0.998 | locus YJL187C, strain SWE1, active compounds read low 0.993 | locus YJR066W, strain TOR1, active compounds read low 1.01 | locus YKL160W, strain elf1, active compounds read low 1 | locus YKR026C, strain gcn3, active compounds read low 0.982 | locus YKR091W, strain srl3, active compounds read low 0.996 | locus YLL001W, strain dnm1, active compounds read low 0.982 | locus YLL026W, active compounds read low 0.988 | locus YLL041C, strain sdh2, active compounds read low 0.999 | locus YLR027C, strain aat2, active compounds read low 1.01 | locus YLR113W, strain HOG1, active compounds read low 0.929 | locus YLR221C, strain rsa3, active compounds read low 1.01 | locus YLR258W, strain gsy2, active compounds read low 1 | locus YLR262C, strain YPT6 (second series), active compounds read low 0.985 | locus YLR320W, strain mms22, active compounds read low 0.992 | locus YLR342W, strain FKS1, active compounds read low 1 | locus YLR357W, strain rsc2, active compounds read low 0.999 | locus YLR370C, strain arc18, active compounds read low 0.993 | locus YLR384C, strain iki3, active compounds read low 1 | locus YML120C, strain ndi1, active compounds read low 1 | locus YMR058W, strain fet3, active compounds read low 1 | locus YMR125W, strain sto1, active compounds read low 0.983 | locus YMR129W, active compounds read low 0.995 | locus YMR205C, strain PFK2, active compounds read low 0.973 | locus YMR231W, strain pep5, active compounds read low 0.998 | locus YNL071W, strain lat1, active compounds read low 0.999 | locus YNL183C, strain NPR1, active compounds read low 0.992 | locus YNL209W, strain ssb2, active compounds read low 1 | locus YNL248C, strain rpa49, active compounds read low 0.999 | locus YNL322C, strain KRE1 (second series), active compounds read low 1 | locus YNR049C, strain mso1, active compounds read low 0.999 | locus YOR001W, strain rrp6, active compounds read low 1.01 | locus YOR070C, strain gyp1, active compounds read low 0.997 | locus YOR080W, strain dia2, active compounds read low 0.991 | locus YOR083W, strain WHI5, active compounds read low 1.01 | locus YOR106W, strain vam3, active compounds read low 1.02 | locus YOR231W, strain MKK1, active compounds read low 1.05 | locus YOR265W, strain rbl2, active compounds read low 1 | locus YOR270C, strain vph1, active compounds read low 1.01 | locus YOR290C, strain snf2, active compounds read low 1 | locus YPL051W, strain arl3, active compounds read low 0.999 | locus YPL078C, strain atp4, active compounds read low 1.01 | locus YPL106C, strain sse1, active compounds read low 1.01 | locus YPL240C, strain hsp82, active compounds read low 0.982 | locus YPL256C, strain CLN2, active compounds read low 1.04
